For nine molecules, growth results are on record in PubChem BioAssay (NCI).

Compounds without any hit were thinned out: in the full panel of roughly 83,000, 20% have a hit.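 A percent growth of 40 corresponds to 60% growth inhibition; 0 means no net growth; -100 means all cells died. Active threshold: below 10.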 Unmarked numbers belong to inactive results. Activity calls are given as the source filed them.

Test systems include SK-MEL-2 melanoma; EKVX NSCLC; SN12C renal; UO-31 renal; TK-10 renal; ACHN renal; A498 renal; CCRF-CEM leukemia; MOLT-4 leukemia; SR leukemia; RPMI-8226 leukemia; OVCAR-8 ovarian; OVCAR-5 ovarian; OVCAR-4 ovarian; SK-OV-3 ovarian; IGROV1 ovarian; OVCAR-3 ovarian; HS 578T breast; NCI/ADR-RES ovarian; CAKI-1 renal.
Common to all, as to assay: NCI-60 one-dose screen, 48 h (100 = growth as untreated, 0 = no growth, -100 = all killed)
Settings in all cases: 10 µM unless noted

With `COc1ccc(Nc2cc(Cl)ccc2C(=O)O)cn1`, the growth with SK-MEL-2 melanoma is 115%; with EKVX NSCLC it was 130%; in the experiment with SN12C renal it was 93.2%; in the experiment on UO-31 renal it was 88.9%; in the experiment with TK-10 renal, 156%; with ACHN renal, 108%. Besides, the growth in the experiment on A498 renal was 90.9%; with CCRF-CEM leukemia it was 96.3%; with MOLT-4 leukemia, 93.5%; in the experiment with SR leukemia it was 109%; in the experiment on RPMI-8226 leukemia it was 90.6%; in the experiment on OVCAR-8 ovarian it was 103%. Further, the growth in the experiment on OVCAR-5 ovarian was 107%; in the experiment on OVCAR-4 ovarian, 103%; with SK-OV-3 ovarian it was 97.3%; in the experiment on IGROV1 ovarian, 115%; in the experiment on OVCAR-3 ovarian it was 94.5%; in the experiment with HS 578T breast, 95.8%. For the same molecule, the growth with NCI/ADR-RES ovarian was 109%.
Turning to `CC1CCC(C)(C)c2ccccc21` (stereo not drawn), the growth with SK-MEL-2 melanoma is 106%; in the experiment with EKVX NSCLC it was 96.3%; in the experiment with SN12C renal, 99.5%; with UO-31 renal it was 91.5%; in the experiment with TK-10 renal, 104%; in the experiment with ACHN renal, 98.4%. For the same molecule, the growth with CAKI-1 renal is 96.5%; in the experiment with MOLT-4 leukemia, 116%; in the experiment with SR leukemia, 107%; in the experiment with RPMI-8226 leukemia, 117%; in the experiment on OVCAR-8 ovarian, 105%; in the experiment on OVCAR-5 ovarian, 92.4%. The growth in the experiment with OVCAR-4 ovarian was 98.2%; in the experiment on SK-OV-3 ovarian, 101%; in the experiment on IGROV1 ovarian, 98.4%; with OVCAR-3 ovarian it was 114%; in the experiment on HS 578T breast, 105%; in the experiment on NCI/ADR-RES ovarian, 101%.
As for `CCOS(=O)(=O)c1ccc([N+](=O)[O-])cc1`, the growth was 102% in the experiment on SK-MEL-2 melanoma; 110% in the experiment with EKVX NSCLC; 101% in the experiment with SN12C renal; 88.9% with UO-31 renal; 95% in the experiment on TK-10 renal; 103% with ACHN renal. Besides, the growth in the experiment on CAKI-1 renal was 99%; with CCRF-CEM leukemia, 99.2%; with MOLT-4 leukemia it was 98.5%; with SR leukemia it was 88.2%; in the experiment on RPMI-8226 leukemia it was 106%; with OVCAR-8 ovarian, 104%. Also, the growth in the experiment with OVCAR-5 ovarian is 103%; in the experiment on OVCAR-4 ovarian, 101%; with SK-OV-3 ovarian, 111%; in the experiment on IGROV1 ovarian, 105%; in the experiment on OVCAR-3 ovarian, 106%; in the experiment on HS 578T breast, 108%. Moreover, in the experiment on NCI/ADR-RES ovarian, the growth was 105%.
Turning to `CC(=O)N(C)N=Nc1ccc(C)cc1`, the growth in the experiment on SK-MEL-2 melanoma was 101%; in the experiment on EKVX NSCLC, 101%; in the experiment on SN12C renal, 100%; with UO-31 renal, 81.6%; in the experiment on TK-10 renal it was 92.7%; with ACHN renal it was 108%. Further, the growth was 100% in the experiment on A498 renal; 95.6% with CCRF-CEM leukemia; 112% with MOLT-4 leukemia; 102% in the experiment on RPMI-8226 leukemia; 112% in the experiment with OVCAR-8 ovarian; 83.1% with OVCAR-5 ovarian. The growth with OVCAR-4 ovarian is 102%; in the experiment with SK-OV-3 ovarian it was 110%; with IGROV1 ovarian it was 152%; with OVCAR-3 ovarian, 103%; with HS 578T breast it was 95.1%; in the experiment on NCI/ADR-RES ovarian it was 99.1%.
On to `Cc1cc(CC(=O)NCCO)n(CCO)c(=O)c1`, for which the growth in the experiment on SK-MEL-2 melanoma is 109%; in the experiment with EKVX NSCLC, 93.7%; with SN12C renal it was 103%; in the experiment with UO-31 renal it was 94.4%; in the experiment with TK-10 renal, 94.1%; with ACHN renal it was 106%. The growth in the experiment on CAKI-1 renal was 101%; in the experiment with A498 renal it was 89.4%; with OVCAR-8 ovarian it was 103%; in the experiment on OVCAR-5 ovarian, 106%; with OVCAR-4 ovarian, 108%; in the experiment on SK-OV-3 ovarian, 104%. Moreover, the growth was 108% in the experiment with IGROV1 ovarian, 106% with OVCAR-3 ovarian, 101% in the experiment on HS 578T breast and 106% in the experiment with NCI/ADR-RES ovarian.
Regarding `O=C1CSc2ccccc2N1`, the growth was 103% with SK-MEL-2 melanoma; 97% in the experiment on EKVX NSCLC; 100% in the experiment with SN12C renal; 69.2% in the experiment with UO-31 renal; 105% in the experiment on TK-10 renal; 110% with ACHN renal. In addition, the growth was 97.2% in the experiment with A498 renal; 96.6% in the experiment with CCRF-CEM leukemia; 114% in the experiment on MOLT-4 leukemia; 105% in the experiment on SR leukemia; 95.2% in the experiment with RPMI-8226 leukemia; 94.9% in the experiment on OVCAR-8 ovarian. Also, the growth with OVCAR-5 ovarian was 116%; in the experiment on OVCAR-4 ovarian, 98.9%; with SK-OV-3 ovarian, 112%; with IGROV1 ovarian, 105%; in the experiment with OVCAR-3 ovarian, 115%; in the experiment on NCI/ADR-RES ovarian, 98.8%.
Consider `C=C(C)[C@@H]1CC[C@]2(CO)CC[C@]3(C)[C@H](CC[C@@H]4[C@@]5(C)CC[C@H](O)C(C)(C)[C@@H]5CC[C@]43C)[C@@H]12`, for which the growth was 82.1% in the experiment on SK-MEL-2 melanoma; 66.4% with EKVX NSCLC; 47.5% in the experiment on SN12C renal; 27.8% in the experiment with UO-31 renal; 51% in the experiment with TK-10 renal; 18.3% in the experiment with ACHN renal. For the same molecule, the growth is 72.6% in the experiment with CAKI-1 renal; 75.7% in the experiment on CCRF-CEM leukemia; 71.1% with MOLT-4 leukemia; 42.6% in the experiment with SR leukemia; 41.2% in the experiment on RPMI-8226 leukemia; -21.9% (active) with OVCAR-5 ovarian. The growth in the experiment on OVCAR-4 ovarian is 33.7%; with SK-OV-3 ovarian it was 41.3%; with IGROV1 ovarian, 35.9%; with OVCAR-3 ovarian it was 64.5%; in the experiment on NCI/ADR-RES ovarian, -43.6% (active).
Take `COc1ccc2c(ccc[n+]2C)c1`: the growth was 103% in the experiment with SK-MEL-2 melanoma; 84.7% with EKVX NSCLC; 104% in the experiment on SN12C renal; 86.5% in the experiment with UO-31 renal; 102% in the experiment on TK-10 renal; 98.5% with ACHN renal. In addition, the growth with A498 renal is 107%; in the experiment with CCRF-CEM leukemia, 98.3%; in the experiment on MOLT-4 leukemia, 111%; in the experiment with SR leukemia, 115%; with RPMI-8226 leukemia, 85.4%; in the experiment on OVCAR-8 ovarian it was 94.8%. Also, the growth in the experiment with OVCAR-5 ovarian was 99.9%; in the experiment with OVCAR-4 ovarian it was 91.9%; in the experiment on SK-OV-3 ovarian, 107%; in the experiment on IGROV1 ovarian, 85.3%; in the experiment with OVCAR-3 ovarian, 82.7%; in the experiment with HS 578T breast, 80.2%. In addition, the growth in the experiment on NCI/ADR-RES ovarian is 106%.
In the case of `Cc1cc2c3ccc(C)[n+](C)c3ccc2n1C`, the growth is 92.4% with SK-MEL-2 melanoma; 20% in the experiment with EKVX NSCLC; 22.4% in the experiment with SN12C renal; 27.1% in the experiment on UO-31 renal; 65.6% in the experiment with TK-10 renal; 79.4% in the experiment on ACHN renal. In addition, the growth in the experiment on CAKI-1 renal was 58.1%; in the experiment on CCRF-CEM leukemia, 36.7%; in the experiment with MOLT-4 leukemia, 25.2%; with SR leukemia it was 15.4%; in the experiment with RPMI-8226 leukemia, 21.2%; with OVCAR-8 ovarian, 30.3%. Further, the growth was 68.2% with OVCAR-5 ovarian; 62.6% with OVCAR-4 ovarian; 35.9% with SK-OV-3 ovarian; 54.7% with IGROV1 ovarian; 47% with OVCAR-3 ovarian; 38.6% with HS 578T breast. The growth in the experiment with NCI/ADR-RES ovarian was 88.3%.
